The campaign covered roughly 360,000 compounds. About 780 (0.22%) were called active. The sample as a whole holds a higher share of actives than the screen did. Unmarked numbers belong to inactive results. No stated cut-off is given here; in the data, active means inhibition above about 8.5% (passing the limit was not always enough); inconclusive means no clear call, values can overlap the other calls.

The subject of the test is Mycobacterium tuberculosis FadD28 fatty-acid-AMP ligase. The test can be described thus: inhibitors of FadD28 bisubstrate probe binding, primary screen, biochemical, fluorescence polarization, single point (AID 588549). Particulars: at 12.5 µM, hits give high values.
Usually inhibition stands for the change of the read-out against control, counted positive when it falls. `O=[N+]([O-])c1ccc(C=Nc2ccc(Cl)cc2Cl)s1`: the inhibition is -1.01%.
As for `COc1ccc(CCNC(=S)NC(=O)/C=C/c2ccc(C)cc2)cc1OC`, the figure is -0.381%.
Take `Cc1ccc(S(=O)(=O)N2C[C@H]3C(=O)C[C@@H](c4cccc5ccccc45)N(S(=O)(=O)c4ccc(C)cc4)[C@H]3C[C@H]2c2ccc(Cl)cc2)cc1`: the inhibition is -2.51%.
`O=C(Cn1nnc(-c2ccccc2)n1)N/N=C/c1ccc(-c2ccc(Cl)cc2)o1`: the inhibition was -1.53%.
As for `C=CCn1c(SCc2cc(C(=O)OC)c(C)o2)nnc1-c1ccncc1`, the figure is -3.43%; as for `O=S(=O)(c1ccc(SCc2ccc(Br)cc2)nc1)N1CCOCC1`, -1.66%; as for `COC(=O)C1=C(C)N(C(C)c2ccccc2)C(=O)/C1=C\c1ccco1` (stereo unspecified), -2.87%.
As for `Cc1c(C(=O)CN2CCOCC2)[nH]c2ccccc12`, the figure is -2.15%.
For `CC(=O)Nc1cccc(/C(C)=N/NC(=O)c2c(-c3ccccc3Cl)noc2C)c1`, the inhibition is -2.25%.
As to `CC(=O)Nc1ccc(S(=O)(=O)NCCC(=O)N2CCN(c3ccccc3Cl)CC2)cc1`, the inhibition was -0.39%.
Consider `CCC(C)N1C(=O)S/C(=C/c2ccc(Sc3nc4ccccc4[nH]3)o2)C1=O` (stereo unspecified), for which the inhibition was -0.197%.
To `Cc1cc(OCCCC(=O)Nc2cc(S(=O)(=O)N3CCOCC3)ccc2N2CCOCC2)ccc1Cl` belongs 0.172%.
As for `COc1ccc(/C=C/CN2CCCC(C(=O)c3cc(F)ccc3F)C2)cc1` (stereo unspecified), the figure is -1.96%.
`O=C(CN1C(=O)NC2(CCCC2)C1=O)NCC1CCCO1` (stereo unspecified): the inhibition is -1.47%.
As for `O=c1/c(=C/c2ccc(CNS(=O)(=O)c3ccccc3)o2)sc2n1CCN=2`, the figure is -4.15%.
`CC/C(=N\NC(=O)c1ccccc1O)c1c(O)n(Cc2ccccc2)c(=O)[nH]c1=O`: the inhibition was 17.8% (active).
To `O=C(Cn1c2[n+](c3ccc(C(F)(F)F)cc31)CCCCC2)Nc1c(F)cccc1F` belongs 4.18%.
As for `Cc1sc2ncnc(SCC(=O)NC3CCS(=O)(=O)C3)c2c1C` (stereo unspecified), the figure is -1.04%; as for `CC[C@]1(C(=O)OC)[C@H]2C(=O)N(Cc3ccccc3)C(=O)[C@H]2[C@H]2CN=C(SCc3ccc(C#N)cc3)N21`, -7.96%.
To `Cc1ccc(N2CCN(S(=O)(=O)c3ccc(F)cc3)CC2)c(C)c1` belongs -3.77%; to `O=C(O)c1ccc(N/N=C/c2cn(-c3ccccc3)nc2-c2cccs2)cc1`, 23.7% (active); to `CC(C)C(NC(=O)c1c(F)cccc1F)C(=O)NNC(=O)c1ccccc1` (stereo unspecified), -3.91%.
As for `CCn1cc(/C=C(\NC(=O)c2ccc(C)cc2)C(=O)NCCN2CCOCC2)c2ccccc21`, the inhibition was 1.23%.
For `O=C(O)C(c1ccccc1)N1C(=O)/C(=C\c2ccc(-c3cccc(Cl)c3)o2)SC1=S` (stereo unspecified), the inhibition was 13% (active).
Take `CCOC(=O)C(CC)/C(C)=N\NC(=O)c1cccc(C)c1` (stereo unspecified): the inhibition was -0.964%.
To `CC(C(=O)N1CCOCC1)N1c2cccc3cccc(c23)S1(=O)=O` (stereo unspecified) belongs -1.36%.

The values above are taken from PubChem BioAssay AID588549 (Broad Institute, 2011).
